# In PubChem BioAssay AID1030 (National Center for Advancing Translational Sciences (NCATS), 2008):
# About 16,000 (7.3%) of roughly 220,000 compounds were called active. Entries that show only a call come without a potency. Roughly 25% stayed inconclusive and do not appear here. Calls come from the whole dose curve; as a rule, active = well fitted inhibition curve with a large enough effect (not every such curve was filed as active); inconclusive = small, poorly fitted or top-dose-only effect, or another doubt; inactive = no such curve, though single readings can be large or run the other way. Only a selection was taken, and actives are over-represented in it overall.
# Target: Aldehyde dehydrogenase 1A1 (Homo sapiens) (UniProt P00352)
# Test: qHTS Assay for Inhibitors of Aldehyde Dehydrogenase 1 (ALDH1A1)
# Settings: Purified ALDH1A1, NADH fluorescence, propionaldehyde substrate; series mostly up to 75.3 µM
# Potency is the fitted concentration of half-maximal effect.
# Aldehyde dehydrogenase 1A1 (Homo sapiens), sequence (P00352 whole entry, looked up): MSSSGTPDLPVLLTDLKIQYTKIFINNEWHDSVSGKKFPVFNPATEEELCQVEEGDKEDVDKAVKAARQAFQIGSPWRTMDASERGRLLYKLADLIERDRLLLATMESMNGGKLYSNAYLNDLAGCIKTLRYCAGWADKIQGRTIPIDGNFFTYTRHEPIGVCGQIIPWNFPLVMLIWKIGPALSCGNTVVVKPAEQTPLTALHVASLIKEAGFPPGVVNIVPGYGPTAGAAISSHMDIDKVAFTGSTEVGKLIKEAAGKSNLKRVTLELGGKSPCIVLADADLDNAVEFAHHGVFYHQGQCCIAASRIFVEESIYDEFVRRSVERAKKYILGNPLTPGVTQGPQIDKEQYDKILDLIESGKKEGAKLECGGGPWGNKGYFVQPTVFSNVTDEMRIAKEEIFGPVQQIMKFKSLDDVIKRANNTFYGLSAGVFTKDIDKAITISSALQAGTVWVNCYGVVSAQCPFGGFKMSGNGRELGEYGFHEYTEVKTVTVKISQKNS
SMILES,Potency,"activity, negative = inhibition"
Cc1ccnc(SCC(N)=O)n1,inactive,–
Cn1c(/C(C#N)=C2/CCCCCN2)nc2ccccc21,17.8 µM (active),–
Cc1ccc(NC(=O)C2CCCN(S(=O)(=O)c3c(C)noc3C)C2)c(C)c1 (stereo not drawn),inactive,–
CCOC(=O)/C(C#N)=C/c1cn(CCC(=O)O)nc1-c1ccc(Br)cc1,inactive,–
O=C(Nc1ccccc1C(F)(F)F)c1cc(-c2ccc(O)cc2)on1,inactive,–
Cc1ccc(-n2ncc3c(=O)n(-c4ccc(C)c(C)c4)c(-c4ccco4)nc32)cc1,25.1 µM (active),–
CC(=O)N1N=C(c2ccccc2)OC1c1cccnc1 (stereo not drawn),inactive,–
O=C(N/C(=C\c1ccc(F)cc1)C(=O)N1CCCCCC1)c1ccccc1,inactive,–
C/C(=N\Nc1nc(Nc2ccccc2)nc(N2CCOCC2)n1)c1cccs1,inactive,–
COC(=O)C(C(=O)Nc1cccc(Cl)c1C)C1CCCC1 (stereo not drawn),inactive,–
CCc1cc2c(=O)c(-c3nc4ccccc4n3C)c(CCCC(=O)O)oc2cc1OC(=O)C(C)(C)C,inactive,–
O=C(O)c1n[nH]nc1-c1ccccc1,inactive,–
Cc1ccc2c(c1)C(O)(CC(=O)c1cccc(-n3cccc3)c1)C(=O)N2 (stereo not drawn),inactive,–
CCOC(=O)CSc1nnc(CNC(=O)c2cccs2)n1-c1ccccc1,inactive,–
Cc1cc(=O)oc(C)c1C(=O)NCCN(C)Cc1ccccc1,inactive,–
CCOC(=O)C1=C(C)Nc2sc(C(=O)c3ccc(Br)cc3)c(N)c2C1c1ccc(C(=O)OC)cc1 (stereo not drawn),inactive,–
CCOC(=O)/C=C/C(=O)OCC(=O)NC(c1ccccc1)c1ccccc1,inactive,–
O=C(NC1CCN(Cc2ccccc2)CC1)c1cc(Br)c(Br)[nH]1,inactive,–
Cc1cc(=O)[nH]c(=S)[nH]1,inactive,–
O=C(CCC(=O)Nc1ccccc1)N/N=C/c1ccccc1F,inactive,–
Cc1cc(Cl)ccc1NNC(=O)c1snnc1C,inactive,–
COc1cccc(NC(=O)C(C)Oc2ccccc2)c1 (stereo not drawn),inactive,–
CC1CCN(c2ccc(S(=O)(=O)Nc3cc(C(=O)O)cc(C(=O)O)c3)cc2[N+](=O)[O-])CC1,inactive,–

SMILES,Potency,"activity, negative = inhibition"
CC(C)(O)C#Cc1ncc(C(F)(F)F)cc1Cl,inactive,–
Cc1ccc(C)c(-n2ccnc2SCC(N)=O)c1,inactive,–
COc1cc(/C=N/NC(=O)c2ccccc2)ccc1OS(=O)(=O)c1ccccc1,14.1 µM (active),–
COC(=O)c1cc(C)sc1NC(=O)CC1Nc2ccccc2NC1=O (stereo not drawn),inactive,–
N#Cc1ccc(-c2nc3cc(C#N)c(C#N)cc3nc2-c2ccccc2)cc1C#N,inactive,–
COc1ccccc1C1CCN(C(=S)Nc2ccc(Br)cc2)CC1,inactive,–
NC(=O)c1ccc(NC(=O)COC(=O)C(Cc2ccccc2)NC(=O)c2ccccc2)cc1 (stereo not drawn),0.891 µM (active),–
O=[N+]([O-])c1c(NCCO)cc(Sc2nc3ccccc3s2)c2nonc12,8.91 µM (active),–
Cc1cc(N2CCOCC2)nc2ccc(NC(=S)N3CCN(Cc4ccccc4)CC3)cc12,inactive,–
COc1ccc(/C=N/NC(=O)Nc2ccc3nsnc3c2)c(OC)c1,inactive,–
O=C(CSCc1ccc(Cl)cc1)N1CCCCC1,11.2 µM (active),–
CCC1SC(CC)C(=O)N(CC(=O)NC2CCCCC2)C1=O (stereo not drawn),inactive,–
c1c2c(cc3sc(N4CCCCC4)nc13)OCCO2,20 µM (active),–
O=C1CN(C(=O)COC(=O)c2cnc(Cl)c(Cl)c2)c2ccccc2N1,1.26 µM (active),–
CCN1CCN(CC(=O)Nc2sc3c(c2C#N)CCC3)CC1,inactive,–
O=C1c2ccccc2C(=O)N1CCCSc1ccccc1,–,-6.74% [at 13.5 µM] (inactive)
NC(=O)N1CCc2ccccc21,inactive,–
COc1ccc(C(=O)NNC(=O)c2cnccn2)cc1[N+](=O)[O-],inactive,–
O=C(/C=C/c1ccc(N2CCOCC2)cc1)c1ccccc1,31.6 µM (active),–
O=C(O)/C=C/c1ccc(OCCCF)cc1,inactive,–
Cc1ccc(OC(=O)c2cc3ccccc3o2)cc1,inactive,–
CSCC(NS(=O)(=O)c1ccc(C)cc1)C(=O)O (stereo not drawn),inactive,–
CCN(CC)C(=O)CSc1nc2ccccc2n1CC(=O)N1CCN(c2ccccc2OC)CC1,inactive,–

SMILES,Potency,"activity, negative = inhibition"
Cc1ccc(CCNC(=O)C2CCN(S(=O)(=O)N3CCCC3)CC2)cc1,12.6 µM (active),–
N#C/C(=C1/CCCN1)c1ccccn1,inactive,–
S=C(NCCCc1cnc[nH]1)NCCCN(Cc1ccc(Cl)c(Cl)c1)c1ccc(Br)cn1,inactive,–
Nc1ccccc1N,inactive,–
O=C(CSc1nc2ccc(Nc3nc(N4CCOCC4)nc(N4CCOCC4)n3)cc2s1)NCc1ccco1,inactive,–
Cc1nc(N)[nH]c(=O)c1Oc1cccc(C(F)(F)F)c1,inactive,–
CC1=C(C/C=C(\C)CCCC(C)CCCC(C)CCCC(C)C)C(=O)c2ccccc2C1=O (stereo not drawn),inactive,–
Nc1c(Cl)cc(S(N)(=O)=O)cc1S(N)(=O)=O,inactive,–
O=C(CSc1ccc([N+](=O)[O-])cn1)Nc1ccc(N2CCOCC2)c(Cl)c1,22.4 µM (active),–
Cc1cccc(N2CCN(c3ccc(NC(=O)/C=C\C(=O)O)cc3)CC2)c1,25.1 µM (active),–
CCc1cccc(OC2OC(CO)C(O)C(O)C2NC(C)=O)c1 (stereo not drawn),inactive,–
Cn1nnc2cc(C(=O)NCCC3=CCCCC3)ccc21,inactive,–
Cc1c(NS(=O)(=O)c2ccc(NC3CCCC3)c([N+](=O)[O-])c2)c(=O)n(-c2ccccc2)n1C,inactive,–
C=CCn1c(COc2ccccc2F)nnc1SCC(=O)N1CC(=O)Nc2ccccc21,inactive,–
CCN1CCN(CCCCOc2ccccc2F)CC1,inactive,–
CCN1CCN(CC(=O)c2cc(OC)c(OC)c(OC)c2)CC1,28.2 µM (active),–
COCc1ccc(C(=O)N2CCc3c([nH]c4ccccc34)C2c2ccccn2)s1 (stereo not drawn),inactive,–
CC(=O)c1nc(N2C(=O)C3CC=C(C)CC3C2=O)sc1C (stereo not drawn),2.51 µM (active),–
COC(=O)C1=C(C)N(c2ccc(Br)cc2)C(=O)/C1=C\c1ccco1,inactive,–
COCc1c(N)c(C)nc(Cl)c1C#N,inactive,–
CC(=O)c1c(C)[nH]c(C(=O)OCC(=O)NCCC(C)C)c1C,inactive,–
CC(C)N(Cc1nc(-c2ccc3c(c2)OCO3)no1)CC1CCC(=O)N1 (stereo not drawn),inactive,–
